Activity calls are given as the source filed them. Rule for the calls: active = hit-call score of the fitted dose curve at least 0.9, where 1 is the maximum; inactive = score below 0.9.

For orientation: AC50 means the midpoint of the concentration-response curve, whichever way the signal moves.

Read-out in the assay: Interleukin 6 (IL6), IL6 (gene 3569)
Description: LTEA_HepaRG_IL6: Life Technologies and Expression Analysis (LTEA) Assay for Interleukin 6 (IL6) using HepaRG (AID 2283509). Particulars: mRNA level, 48 h; actives raise or lower the signal. As to the method:
LTEA_HepaRG is a cell based, multiplexed-readout assay that uses HepaRG, a human liver cell line, with measurements taken at 48 hours after chemical dosing on a 96-well plate.LTEA_HepaRG_IL6 is one of 102 assay component(s) measured in the LTEA HepaRG cell culture assay. It is a marker of Inflammation.Data from the assay component LTEA_HepaRG_IL6 was analyzed into 1 endpoint. This assay endpoint, LTEA_HepaRG_IL6, was analyzed with bidirectional fitting relative to DMSO as the negative control and baseline of activity. Using a type of inducible reporter, measures of mRNA induction for gain or loss-of-signal activity can be used to understand regulation of transcription factor activity. To generalize the intended target to other relatable targets, this assay endpoint is annotated to the cytokine intended target family, where the subfamily is interleukins.
A total of 1060 chemcials from the ToxCast library were tested in eight-point concentration-response experiments. Cell culture and cytotoxicity assays were conducted at Thermo Fisher Scientific's Custom Services facility (Madison, WI). A single lot of human HepaRG cells (Thermo Fisher Scientific, Frederick, MD) was used for the cell culture experiments. 96-well format collagen type I coated plates of human HepaRG cells were prepared using established methods. Briefly, cryopreserved HepaRG cells were thawed, plated at a density of approximately 100,000 cells/well in HepaRG Thaw, Plate, and General Purpose media (HPRG770, Thermo Fisher Scientific), and incubated for 48 hours. 0.5% DMSO was selected as vehicle control to balance the requisite need of DMSO in HepaRG cultures to maintain differentiation (for example, baseline metabolism, proportions of hepatocytes vs. cholangiocytes), while enabling further hepatic receptor pathway activation (for example, PXR and CAR) in response to chemical exposure. 48 hours after plating, the culture medium was replaced with HepaRG Serum-Free Incudtion Media. Cells were exposed to each test chemical in duplicate and maintained in CO2 incubators for another 48 hours. Chemical plates were thawed to room temperature and 200x concentrations of treatment groups were prepared. 8-point conentration-reponse curves were made with the highest exposure at 100 uM, followed by half-log dilutions, all in 0.5% DMSO. Each test plate contained variouse controls, induction positive controls (1mM phenobarbital), cytotoxicity positive controls ([…] aflatoxin B1), vehicle controls (0.5% DMSO), and total lysis controls (0.5% DMSO). Cell morphology images were taken using an Essen IncuCyte FLR automated microscope, with six 96-well plates imaged in about 24 minutes. Images were captured and exported and JPEG files. Spent culture media was transfered to black-well plates for the LDH assay, and remaining media was sorted at -80 C for later use. Cells were treated with RLT buffer and frozen until shipped for gene expression analysis. Total RNA was isolated from the cell suspension in 75 uL of Buffer RLT (Qiagen, Germantown, MD 20874) by Quintiles/Expression Analysis (Durham, NC) using a custom isolation procedure. Total RNA from each plate well was transferred to a preamplification plate. Fluidigm's 96.96 Dynamic ArrayTM (Fluidigm, Amsterdam, the Netherlands) technology was used for gene expression analyses by quantitative reverse transcription polymerase chain reaction (qRT-PCR, performed by Quintiles/Expression Analysis, Durham, NC)89. Standard TaqManTM Assays (Applied Biosystems/ThermoFisher Scientific, Foster City, CA) were used to assess the expression of 93 genes selected based on their selectivity and sensitivity to important hepatic receptors known to be modulated by environmental chemicals; importance in human hepatocyte functionality; and hepatotoxicity. […]
Turning to `O=c1c(-c2ccc(O)cc2)coc2cc(O)ccc12`, the molecule was called inactive.

For `OC1CCC(C2CCCCC2)CC1` (stereo not given), the molecule was called inactive. In the case of `c1ccc2c(c1)ccc1ccccc12`, the call was inactive.

Consider `Cc1cc(CCN2CCN(c3nsc4ccccc34)CC2)cc2c1NC(=O)CC2(C)C`, for which the AC50 was 79.3 µM (active). As for `C#C[C@]1(O)CC[C@H]2[C@@H]3CCC4=CC(=O)CC[C@@H]4[C@H]3CC[C@@]21C`, the result was inactive. As for `CC(C)(C)c1ccc(O)c(C(C)(C)C)c1`, the molecule was classed as inactive.

Take `Cc1cc(C)c(O)c(C)c1`: the molecule was called inactive. Still for that read-out and setting: the same measure for `COCC(C)O` (stereo not given): “inactive”. On to `CN1CCC[C@H]1c1cccnc1`, for which the molecule was called inactive. Consider `CC[C@H](c1ccc(O)cc1)[C@@H](CC)c1ccc(O)cc1`, for which the concentration at half-maximal activity (AC50) is 77.3 µM (active). Take `CCOC(=O)CC(O)(CC(=O)OCC)C(=O)OCC`: the molecule was called inactive. As to `CCCCCCCCCCCCN1CCCC1=O`, the molecule was called inactive. Turning to `CCc1nn(C2CCCCC2)c2cc(C3(C#N)CCC(C(=O)O)CC3)ccc12` (stereo not given), the AC50 is 84.9 µM (active). For the molecule `Cc1oc(-c2ccccc2)nc1CCOc1ccc(C[C@H](Nc2ccccc2C(=O)c2ccccc2)C(=O)O)cc1`, the AC50 is 26.3 µM (active). For `CCCCC(CC)COC(=O)CCCCC(=O)OCc1ccccc1` (stereo not given), the result was inactive. In the case of `CCCOC(=O)c1ccc(O)cc1`, the molecule was classed as inactive. `C=C(C)C(=O)OCCC(F)(F)C(F)(F)C(F)(F)C(F)(F)C(F)(F)C(F)(F)F`: the molecule was called inactive. On to `CCN(CC)CCNc1ccc(CNC=O)c2sc3ccc(OC)cc3c(=O)c12`, for which the AC50 is 76.8 µM (active). `CCCCCCC(=O)O`: the outcome was inactive. Take `c1ccc2cc3c(ccc4ccccc43)cc2c1`: the outcome was inactive. With `COC(=O)CCCCC(=O)OC`, the molecule was classed as inactive. As to `CC1=C(/C=C/C(C)=C/C=C/C(C)=C/C(=O)O)C(C)(C)CCC1`, the result was inactive. With `C[C@@H]1C[C@H]2[C@@H]3CCC4=CC(=O)C=C[C@]4(C)[C@@]3(F)[C@@H](O)C[C@]2(C)[C@@]1(O)C(=O)COP(=O)(O)O`, the molecule was called inactive.

Consider `CN1CCN(c2ccccc2/C=C2\SCCN(c3ccc(Cl)c(Cl)c3)C2=O)CC1`, for which the AC50 is 92.2 µM (active).

For `CC(O)CO` (stereo not given), the molecule was classed as inactive. Still for that read-out and setting: the entry for `CCCCC(CC)COC(=O)CCCCC(=O)OCC(CC)CCCC` (stereo not given) is “inactive”; for `OC1CCCCC1` it is “inactive”.

For `OCCC(F)(F)C(F)(F)C(F)(F)C(F)(F)C(F)(F)C(F)(F)F`, the molecule was classed as inactive.

With `ClC1=C(Cl)C(Cl)(Cl)C(Cl)=C1Cl`, the molecule was called inactive. With `CCCOc1sc(C(=O)N2CCC(c3cc(CN)ccc3F)CC2)c(C)c1Br`, the call was inactive. On the same count and under the same terms, the same measure for `CCCCCCCC(=O)O`: “inactive”. On to `CC(=O)NC1(c2cccc(F)c2)CCN(CC[C@@]2(c3ccc(Cl)c(Cl)c3)CN(c3ccccc3)C(=O)CO2)CC1`, for which the AC50 was 76.2 µM (active). With `Nc1cccc2c(N)cccc12`, the result was inactive. Regarding `CC(C)(C)c1cc(C(C)(C)C)c(O)c(C(C)(C)C)c1`, the result was inactive. Consider `CCCCCCCCC(=O)O`, for which the molecule was classed as inactive.

As for `N#C[C@@H]1CC(F)(F)CN1C(=O)CNC1CC2CCC(C1)N2c1ncccn1` (stereo not given in full), the molecule was classed as inactive. For the molecule `c1ccc2c(c1)Cc1ccccc1-2`, the molecule was classed as inactive. On to `Oc1cccc(O)c1`, for which the outcome was inactive. Still for that read-out and setting: the entry for `O=C(OCCOCCOC(=O)c1ccccc1)c1ccccc1` is “inactive”; for `COCC(C)OCC(C)O` (stereo not given) it is “inactive”.

Source of the values: PubChem BioAssay (EPA / NIEHS).
